Experiment [1] can be described thus: CCTE_Mundy_HCI_iCellGluta_NOG_NeuriteLength: CCTE's Neurite Outgrowth Assay in iCellGluta cells for Neurite Length, Mundy Lab (AID 2284318; active = hit-call score of the fitted dose curve at least 0.9, where 1 is the maximum). In a few lines: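 Automated high-content imaging of betaIII-tubulin (Alexa Fluor-488) and Hoechst-stained cells gave neurite length, normalized to the DMSO baseline.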
Experiment [2] in a line: CCTE_Mundy_HCI_iCellGluta_NOG_NeuronCount: CCTE's Neurite Outgrowth Assay in iCellGluta cells for Neuron Count, Mundy Lab (AID 2284340; active = hit-call score of the fitted dose curve at least 0.9, where 1 is the maximum;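 also: cells fixed about 48 h after compound addition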). In a few lines:
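Neuron count read by automated high-content imaging of Hoechst 33342 and betaIII-tubulin/Alexa Fluor-488 labelling in human iPSC glutamatergic neurons. Activity fitted relative to DMSO.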

Experiment [3] can be described thus: CCTE_Mundy_HCI_iCellGluta_NOG_NeuriteCount: CCTE's Neurite Outgrowth Assay in iCellGluta cells for Neurite Count, Mundy Lab (AID 2284342; active = hit-call score of the fitted dose curve at least 0.9, where 1 is the maximum;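 also: chemical exposure about 48 hours starting 2 hours after plating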).
Experiment [4] can be described thus: Tanguay_ZF_120hpf_DP24: Oregon State University Tanguay Lab 24 Hour Post-fertilization zebrafish Assay for Delayed Development (AID 2284390). In a few lines:
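Dechorionated 5D wild-type zebrafish embryos exposed statically from 6 hpf, one per well, 0.64% DMSO final, 28 C, sealed and dark. Developmental progression scored at 24 hpf by brightfield as binary present/absent; dead embryos excluded.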

A short description of experiment [5]: Tanguay_ZF_120hpf_CRAN: Oregon State University Tanguay Lab 120 Hour Post-fertilization zebrafish Assay for Craniofacial Malformation (AID 2284397). In a few lines:
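Dechorionated Tropical 5D wild-type zebrafish embryos, one per well, were statically exposed from 6 to 120 hpf at 28C in 0.64% DMSO, with 5uM trimethyltin chloride as positive control. Craniofacial malformation was scored present/absent by brightfield microscopy, relative to DMSO.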

A short description of experiment [6]: Tanguay_ZF_120hpf_AXIS: Oregon State University Tanguay Lab 120 Hour Post-fertilization zebrafish Assay for Axial Malformation (AID 2284398). In a few lines:
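Dechorionated 5D wild-type zebrafish embryos exposed statically, one per well, from 6 to 120 hpf at 28C, 0.64% DMSO. Axial malformation scored as present/absent by brightfield microscopy at 120 hpf; dead embryos not scored.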

The nature of experiment [7]: IUF_NPC4_neurite_area_120hr: Leibniz Research Institute for Environmental Medicine (IUF) 120-hour Neuronal Morphology Assay for Neurite Area (NPC4) (AID 2284305; active = hit-call score of the fitted dose curve at least 0.9, where 1 is the maximum). In a few lines: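 Human fetal neural progenitor spheres (0.3 mm) plated on poly-D-lysine/laminin in N2 differentiation medium, exposed 120 h (7 concentrations, DMSO ≤0.1%, half-medium refresh day 3). Fixed, TUBB3 immunostained; mean neurite area per neuron by Omnisphero skeletonization.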

Experiment [8] in a line: IUF_NPC2-5_cytotoxicity_72hr: Cytotoxicity Assessment at 72 hours in the Leibniz Research Institute for Environmental Medicine (IUF) Neural Progenitor Cell Migration and Differentiation Assay for Cytotoxicity (NPC2-5) (AID 2284306; active = hit-call score of the fitted dose curve at least 0.9, where 1 is the maximum;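 also: LDH release into supernatant measured by resorufin fluorescence marking membrane damage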). In a few lines: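 Human fetal primary neural progenitor spheres (0.3 mm) plated on poly-D-lysine/laminin in N2 differentiation medium, exposed from day 0 at 37C. LDH-dependent resazurin-to-resorufin fluorescence in supernatant at 72 h; 7 concentrations, DMSO at most 0.1%.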

Experiment [9] in a line: IUF_NPC2-5_cytotoxicity_120hr: Cytotoxicity Assessment at 120 hours in the Leibniz Research Institute for Environmental Medicine (IUF) Neural Progenitor Cell Migration and Differentiation Assay (NPC2-5) (AID 2284307; active = hit-call score of the fitted dose curve at least 0.9, where 1 is the maximum). In a few lines: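 Membrane-integrity loss is quantified by LDH in supernatant after five days of exposure of migrating, differentiating human fetal NPC spheres; seven serially diluted concentrations are tested with DMSO kept at or below 0.1%.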

Experiment [10] can be described thus: IUF_NPC2-5_cell_number_120hr: Cell Number Assessment at 120 hours in the Leibniz Research Institute for Environmental Medicine (IUF) Neural Progenitor Cell Migration and Differentiation Assay (NPC2-5) (AID 2284308).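 Also: count of Hoechst-stained nuclei in migration zone around plated human neural progenitor spheres.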 In a few lines:
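Seven-point serial dilutions plus solvent control were applied to plated 0.3 mm hNPC spheres at differentiation start, with medium half-replaced at day 3. Nuclei positive for Hoechst in the migration zone were enumerated at 120 h.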

The nature of experiment [11]: IUF_NPC2-5_viability_120hr: Viability Assessment at 120 hours in the Leibniz Research Institute for Environmental Medicine (IUF) Neural Progenitor Cell Migration and Differentiation Assay (NPC2-5) (AID 2284312). In a few lines: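 Human fetal neural progenitor spheres (0.3 mm) plated on poly-D-lysine/laminin in N2 differentiation medium, exposed 120 h with half-medium refresh at day 3. Viability by alamar blue resazurin fluorescence; 7 concentrations, DMSO max 0.1%.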

Experiment [12] can be described thus: TAMU_PeakParms_SingleDonor1434_Asystole: Texas A&M University (TAMU) 1.5-hr Human Induced Pluripotent Stem Cell (iPSC)-derived Cardiomyocytes Calcium (Ca+2) Flux Assay for Cardiotoxicity: Asystole (quiescence of beating) (AID 2284328; active = hit-call score of the fitted dose curve at least 0.9, where 1 is the maximum). In a few lines: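 Donor 1434 iPSC-cardiomyocytes exposed 90 min at 37C, 5% CO2, to 0.2, 1, 10 and 100 uM in 0.5% DMSO. Ca2+ dye fluorescence gave average peak frequency; POD is EC95, a 95% beat-rate drop versus controls.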

The nature of experiment [13]: IUF_NPC1_cytotoxicity_72hr: Cytotoxicity Assessment at 72 hours in the Leibniz Research Institute for Environmental Medicine (IUF) Neural Progenitor Cell Proliferation Assay (NPC1) (AID 2284332; active = hit-call score of the fitted dose curve at least 0.9, where 1 is the maximum;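 also: rising LDH signal means more cytotoxicity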). In a few lines: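 hNPC spheres (fetal brain, gestational week 16-19) grown under proliferative EGF/FGF conditions, pH 7.2-7.6, were treated continuously for 72 h. Cytotoxicity came from LDH-coupled resazurin fluorescence in each well's supernatant.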

For another experiment, the system named is TTR (gene 7276). In words: CCTE_GLTED_hTTR_0.5uM: CCTE's human Transthyretin (hTTR) Inhibition Assay, with 0.5uM TTR, Great Lakes Toxicology and Ecology Division (GLTED) Lab (AID 2284320). In a few lines:
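Cell-free displacement assay in which human TTR at 0.5 uM was incubated with test chemical for 2 h. Displacement of the ANSA probe was read by fluorescence at 380 nm excitation/475 nm emission. Loss of signal was fitted in the positive direction versus DMSO.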

The subject of a further experiment is IYD (gene 389434). Nature of the experiment: CCTE_GLTED_hIYD: CCTE's human Iodotyrosine Deiodinase (xIYD) Inhibition Assay, Great Lakes Toxicology and Ecology Division (GLTED) Lab (AID 2284317; active = hit-call score of the fitted dose curve at least 0.9, where 1 is the maximum;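 also: cell-free human IYD enzyme made in baculovirus insect cells; iodide freed from monoiodotyrosine measured by cerium arsenite color change at 420 nm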). In a few lines: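 First, recombinant human IYD (baculovirus-insect cells), MIT and chemical incubated 3 h. Next, iodide isolated on Dowex. Finally, Sandell-Kolthoff rate read at 420 nm, with platewise normalization to MNT and solvent controls.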

A short description of experiment [14]: Tanguay_ZF_120hpf_MO24: Oregon State University Tanguay Lab 24 Hour Post-fertilization zebrafish Assay for Mortality (AID 2284389). In a few lines:
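Dechorionated wild-type zebrafish embryos, 1 per well, statically exposed from 6 hpf at 28C, 0.64% DMSO final. Mortality scored as binary present/absent at 24 hpf by brightfield microscopy, relative to DMSO.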

The next experiment relates to SERPINA7 (gene 6906). Nature of the experiment: CCTE_GLTED_hTBG: CCTE's human Thyroxine-binding Globulin (TBG) Inhibition Assay, Great Lakes Toxicology and Ecology Division (GLTED) Lab (AID 2284343; active = hit-call score of the fitted dose curve at least 0.9, where 1 is the maximum;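 also: active chemicals lower fluorescence versus DMSO baseline by displacing probe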). In a few lines:
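Measures how far test chemicals displace ANSA bound to purified human TBG. The read-out is fluorescence at 380 nm excitation and 475 nm emission, taken after 2 h of incubation.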

Inconclusive results are not listed. Active and inactive are the calls of the source. The calls were made as follows, unless noted: active = hit-call score of the fitted dose curve at least 0.9, where 1 is the maximum; inactive = score below 0.9.

One may read the AC50 as the concentration giving half of the maximal activity seen.

For `FC(F)(F)C(F)(F)C(F)(F)C(F)(F)C(F)(F)C(F)(F)C(F)(F)C(F)(F)CCS`, the result in [1], in [3], in experiment [4], in experiment [5] and in experiment [6] was inactive. In experiment [2], the AC50 is 5 µM (active).

Consider `OC[C@@H](O)[C@@H](O)[C@H](O)[C@@H](O)CO`, for which the outcome in experiment [7], in experiment [8], in experiment [9], in experiment [10], in experiment [11] and in experiment [12] was inactive. Moreover, the outcome in [13] was inactive.

With `N=C(N)C(F)(F)C(F)(F)C(F)(F)C(F)(F)C(F)(F)C(F)(F)C(F)(F)F`, the outcome in experiment [1], in experiment [2], in experiment [3], in experiment [4], in experiment [5] and in experiment [6] was inactive. In addition, the AC50 in the experiment on TTR (gene 7276) is 4.85 µM (active).

With `FC(F)(I)C(F)(F)C(F)(F)C(F)(F)I`, the AC50 with TTR (gene 7276) is 3.74 µM (active).

As to `OCCCC(F)(F)C(F)(F)C(F)(F)C(F)(F)C(F)(F)C(F)(F)C(F)(F)F`, the compound was called inactive in [1], in [2], in experiment [3], in experiment [4], in [5] and in experiment [6].

As to `O=S(=O)(O)C(F)(F)C(F)(F)C(F)(F)C(F)(F)C(F)(F)C(F)(F)C(F)(F)F`, the AC50 with IYD (gene 389434) is 100 µM (active); in the experiment on TTR (gene 7276) it was 0.0773 µM (active); in experiment [5] it was 33.4 µM (active); in experiment [6] it was 49.5 µM (active). Moreover, the compound was classed as inactive in experiment [14] and in experiment [4].

Turning to `CCCCC(CC)COP(=O)(O)OCC(CC)CCCC` (stereo not given), the AC50 in the experiment on IYD (gene 389434) was 100 µM (active); in the experiment on SERPINA7 (gene 6906) it was 2.42 µM (active).

Regarding `O=C(O)C(F)(OC(F)(F)C(F)(OC(F)(F)C(F)(OC(F)(F)C(F)(F)C(F)(F)F)C(F)(F)F)C(F)(F)F)C(F)(F)F` (stereo not given), the outcome in [4], in [5] and in [6] was inactive.

As to `OCC(F)(F)C(F)(F)C(F)(F)C(F)(F)C(F)(F)C(F)F`, the half-maximal activity concentration (AC50) in the experiment on TTR (gene 7276) is 33.2 µM (active). In addition, the outcome in [4], in experiment [5] and in [6] was inactive.

On to `FC1CC(F)(F)C(F)(F)C1(F)F` (stereo not given), for which the outcome in experiment [4], in [5] and in [6] was inactive.

Regarding `CCO[Si](CCC(F)(F)C(F)(F)C(F)(F)C(F)(F)C(F)(F)C(F)(F)F)(OCC)OCC`, the compound was classed as inactive in experiment [14], in [4], in [5] and in experiment [6].

Take `OCC(F)(F)C(F)(F)C(F)(F)C(F)(F)C(F)(F)C(F)(F)F`: the AC50 in the experiment with TTR (gene 7276) is 36.8 µM (active). In addition, the call in experiment [4], in experiment [5] and in experiment [6] was inactive.

In the case of `O=C(O)C=C(C(F)(F)F)C(F)(F)F`, the result in experiment [4], in experiment [5] and in experiment [6] was inactive.

`CCCCCCCCC(F)(F)C(F)(F)C(F)(F)C(F)(F)C(F)(F)C(F)(F)F`: the outcome in experiment [4], in [5] and in experiment [6] was inactive.

Consider `O=C(O)C(F)(F)C(F)(F)F`, for which the result in experiment [4], in [5] and in [6] was inactive.

As for `C=C(C)C(=O)OCCC(F)(F)C(F)(F)C(F)(F)C(F)(F)C(F)(C(F)(F)F)C(F)(F)F`, the outcome in [4], in experiment [5] and in [6] was inactive.

(Values after PubChem BioAssay (EPA / NIEHS).)
